Experiment [1] is described as follows: compounds altering circadian rhythm period length – cell-based, LOPAC library, luminescence reporter (AID 2774; call rule not given here;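 note: values are relative to mean of DMSO wells on each plate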). As to conditions: circadian reporter cells, at 7 µM, actives lie on both sides.
Experiment [2] can be described thus: P. berghei load reduction in hepatocytes – cell-based, HepG2, luciferase luminescence, HepG2 viability, primary screen (AID 624349; in the data active = parasite load remaining mostly below about 12%, no sharp cut-off; inactive = mostly above about 10%;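 note: 100% = mean of DMSO negative control wells on the same plate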). As to conditions: P. berghei liver stage in HepG2, luciferase luminescence, concentration not given here; parasite load remaining: stronger effect = lower value; viability: measured here: HepG2 viability without parasites.
In experiment [3] the test system is Hepatitis C virus NS3 helicase. The experiment is described as follows: blockers of NS3h binding to ssDNA – biochemical, fluorescence polarization, LOPAC1280 library, primary screen (AID 687035; in the data active = inhibition above about 37%). To be noted: Purified HCV NS3 helicase, Cy5-dT15 ssDNA binding fluorescence polarization; stronger effect = higher value; concentration not given here. A general note: Polarisation of emitted light reports the rotation of a fluorescent probe.

Experiment [4] can be described thus: compounds altering Cy5-DNA-NS3h complex signal – biochemical, LOPAC1280, artefact control for HCV NS3 helicase inhibitor project (AID 687037; call rule not given here). As to conditions: Cy5-DNA-NS3h complex fluorescence interference counterscreen. Background: The purpose of a counterscreen is to sort out artefacts and off-target activity.
In experiment [5] the test system is Aerobactin synthetase IucA (Klebsiella pneumoniae). As to the kind of experiment: inhibition of K. pneumoniae IucA enzyme – biochemical, Tocris library, absorbance (AID 1345561; call rule not given here;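 note: 100% = enzyme without compound and 0% = no enzyme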). As to conditions: purified IucA enzyme assay, absorbance (OD) read-out; stronger effect = lower value;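 tested at 8 µM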.
Experiment [6] in a line: viability loss in pontine glioma line – cell-based, JHH-DIPG-1, MIPE4.0, CellTiter-Glo, qHTS, dose response (AID 1347062; cut-off not given, nearly all actives have AC50 up to about 27 µM). As to conditions: JHH-DIPG-1 viability, CellTiter-Glo ATP luminescence. (In general: Cellular ATP, detected with luciferase, serves as a proxy for viable cell number.)
The nature of experiment [7]: growth inhibition of DIPG cells – cell-based, MIPE5.0 library, qHTS (AID 1347068; cut-off not given, nearly all actives have IC50 up to about 30 µM). As to conditions: SU-DIPG-XXV viability.
Experiment [8] can be described thus: viability loss with induced miR-34 in A549 – imaging, A549 dox-inducible miR-34, nuclei and caspase counts, primary screen (AID 1347080;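 active = compounds whose cell count with miR-34 switched on is under 0.7 times the count with it off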). As to conditions: A549 miR-34 inducible, Hoechst nuclei count, 48 h.
Experiment [9] can be described thus: chitosan synthesis blockers in C. neoformans – flow cytometry, Cibacron Brilliant Red staining (AID 1347148; call rule not given here;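 note: compound exposure lasted three days at 37 degrees C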). As to conditions: Cryptococcus neoformans chitosan, stronger effect = lower value; at 10 µM unless noted.
Experiment [10] in a line: galactose survival enhancers in mitochondrial complex I cybrids – cell-based, galactose medium, ATP luminescence, primary screen (AID 1645843;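 active = z-score of at least 1.8 in each of two replicates, scored against plate mean and spread of sample wells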;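 note: positive z means more ATP and so rescue of galactose-driven cybrid death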). To be noted: complex I mutant cybrid cells, 72 h, stronger effect = higher value.
The nature of experiment [11]: growth inhibition of DIPG cells – cell-based, MIPE4.0 library, CellTiter-Glo luminescence, qHTS (AID 1347066; cut-off not given, nearly all actives have AC50 up to about 30 µM;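 note: cells exposed to compound for 48 hours before readout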). To be noted: SU-DIPG-VI viability, CellTiter-Glo ATP luminescence.
Experiment [12] in a line: blockers of cellular phospholipid synthesis – cell-based, LOPAC library, screen 4, primary screen (AID 1347384; call rule not given here). To be noted: animal cells, phospholipid biosynthesis inhibition screen; at 10 µM.
A short description of experiment [13]: viability loss in pontine glioma line – cell-based, SU-DIPG-XIII, MIPE4.0, CellTiter-Glo, qHTS, dose response (AID 1347061; cut-off not given, nearly all actives have AC50 up to about 37 µM;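 note: cells exposed to compound for 48 hours before readout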). To be noted: CellTiter-Glo ATP luminescence.
Experiment [14] can be described thus: viability loss in pontine glioma line – cell-based, SU-DIPG-IV, MIPE4.0, CellTiter-Glo, qHTS, dose response (AID 1347063; cut-off not given, nearly all actives have AC50 up to about 30 µM;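 note: compound exposure lasted 48 hours before the viability readout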). To be noted: CellTiter-Glo ATP luminescence.
Experiment [15] is described as follows: viability loss in pontine glioma line – cell-based, SU-DIPG-XIII, MIPE5.0, CellTiter-Glo, qHTS, dose response (AID 1347064; cut-off not given, nearly all actives have AC50 up to about 23 µM). As to conditions: CellTiter-Glo ATP luminescence.
Experiment [16] in a line: compounds altering HSF1 focus formation in cells – imaging, Selleck Cancer Library (AID 1347162; in the data active = plate-normalised HSF1 focus index below about 0.46). To be noted: human cells, HSF1 nuclear foci imaging, at 10 µM; SSMD: measured here: HSF1 foci SSMD mean; cell count: measured here: cell number; plate-normalised HSF1 focus index: stronger effect = lower value.
Experiment [17] in a line: MELAS cybrid and Rieske KO viability enhancers – cell-based, MELAS cybrids, Rieske KO mouse fibroblasts, CellTiter-Glo, primary screen (AID 1508586;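 active = mean z-score across replicates of 1.96 or higher in either the MELAS or the Rieske mutant cell line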;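 note: z relative to plate mean and SD of compound and empty wells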). As to conditions: low glucose.
A short description of experiment [18]: drug combination growth inhibition, ovarian cancer – cell-based, oncology-focused library, rucaparib conditional, profiling panel (AID 1508598). As to conditions: patient-derived ovarian cancer cells, CellTiter-Glo viability, 144 h, stronger effect = lower value.
[19] abbreviates: stronger effect = lower value, cell number ratio, induced over uninduced.
The mark [20] stands for this setting: measured here: relative caspase fold change +Dox/-Dox.
Setting [21] is: measured here: total cells with miR-34 induction, stronger effect = lower value.
Where [22] appears, read: measured here: total cells without miR-34 induction.

SMILES strings stand for the structures. Several values for one entry are separate records, joined by “and”; a condition that tells them apart may be missing. Equal values may be shown once. Results filed as inconclusive are left out. Activity calls are given as the source filed them.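 Rule for the calls, unless noted: active = normalized viability below 100% at a tested concentration; inactive = the rest.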

We go through four compounds from PubChem BioAssay.

Broadly, the viability is a read-out of living cells in per cent, often relative to untreated cells. As a reminder, the inhibition is the relative decrease from the control value, in per cent. In general, remaining activity refers to the signal under treatment as a percentage of the control signal. In general, AC50 refers to the midpoint of the concentration-response curve, whichever way the signal moves.

For `N#C/C(=C\c1ccc(O)c(O)c1)C(=O)NCc1ccccc1`, the period change in experiment [1] was 0.01 h (inactive). Moreover, in experiment [2], the parasite load remaining was 29.1% (inactive). Moreover, the viability in [2] stood at 65.5%. In experiment [3], the inhibition is 0% (inactive). Moreover, the fluorescence ratio (interference) in [4] was 1 (inactive). Moreover, in experiment [5], the remaining activity was 113% (inactive). For the same compound, the compound was called inactive in experiment [6] and in experiment [7]. Moreover, the fold change in experiment [8] (setting [19]) was 1.1 (inactive) and 0.928 (inactive); in experiment [8] (setting [20]) it was 1.17 and 1.42. For the same compound, the cell count in [8] (setting [21]) was 2450 and 8410; in experiment [8] (setting [22]) it was 2230 and 9060. Moreover, the fold fluorescence in [9] was 6.89 [at 169.9 µM] (inactive). In addition, the z-score in experiment [10] was -0.425 (inactive).

As for `CC(C)(Sc1ccc(CCN(CCCCC2CCCCC2)C(=O)NC2CCCCC2)cc1)C(=O)O`, the period change in [1] was -0.015 h (inactive). Further, the inhibition in experiment [3] was 3% (inactive). Moreover, the fluorescence ratio (interference) in [4] is 1 (inactive). Moreover, the remaining activity in experiment [5] was 122% (inactive). Further, the result in [6], in experiment [11], in experiment [7] and in [12] was inactive. Also, the fold change in [8] (setting [19]) is 0.945 (inactive) and 0.954 (inactive) and 0.926 (inactive); in experiment [8] (setting [20]) it was 1.38 and 0.651 and 0.687. The cell count was 8520 and 5920 and 7310 in experiment [8] (setting [21]); 9020 and 6210 and 7900 in experiment [8] (setting [22]). For the same compound, the z-score in [10] was 0.62 (inactive) and 1.14 (inactive).

Turning to `O=c1cc(N2CCOCC2)oc2c(-c3ccccc3)cccc12`, the period change in experiment [1] is 0.01 h (inactive). Also, the parasite load remaining in experiment [2] was 36% (inactive). The viability is 79.9% in experiment [2]; 97.6% (active) in experiment [18] (at 0.000305 µM, OCI-C5x cells, with rucaparib 10 µM, 100% = cells with rucaparib alone); 103% (inactive) in [18] (at 0.000305 µM, OCI-C5x cells, without rucaparib); 93.4% (active) in experiment [18] (at 0.000305 µM, OCI-P5x cells, with rucaparib 20 µM, 100% = cells with rucaparib alone); 83.4% (active) in experiment [18] (at 0.000305 µM, OCI-P5x cells, without rucaparib); 102% (inactive) in [18] (at 0.00122 µM, OCI-C5x cells, with rucaparib 10 µM, 100% = cells with rucaparib alone). Besides, the viability in [18] (at 0.00122 µM, OCI-C5x cells, without rucaparib) is 103% (inactive); in experiment [18] (at 0.00122 µM, OCI-P5x cells, with rucaparib 20 µM, 100% = cells with rucaparib alone) it was 97.2% (active); in experiment [18] (at 0.00122 µM, OCI-P5x cells, without rucaparib), 86.3% (active); in experiment [18] (at 0.00488 µM, OCI-C5x cells, with rucaparib 10 µM, 100% = cells with rucaparib alone), 93% (active); in [18] (at 0.00488 µM, OCI-C5x cells, without rucaparib) it was 104% (inactive); in [18] (at 0.00488 µM, OCI-P5x cells, with rucaparib 20 µM, 100% = cells with rucaparib alone), 99.1% (active). Also, the viability in [18] (at 0.00488 µM, OCI-P5x cells, without rucaparib) was 95.7% (active); in experiment [18] (at 0.0195 µM, OCI-C5x cells, with rucaparib 10 µM, 100% = cells with rucaparib alone), 102% (inactive); in [18] (at 0.0195 µM, OCI-C5x cells, without rucaparib), 104% (inactive); in [18] (at 0.0195 µM, OCI-P5x cells, with rucaparib 20 µM, 100% = cells with rucaparib alone), 98.1% (active); in experiment [18] (at 0.0195 µM, OCI-P5x cells, without rucaparib) it was 96% (active); in experiment [18] (at 0.0781 µM, OCI-C5x cells, with rucaparib 10 µM, 100% = cells with rucaparib alone), 106% (inactive). In addition, the viability was 101% (inactive) in [18] (at 0.0781 µM, OCI-C5x cells, without rucaparib); 102% (inactive) in experiment [18] (at 0.0781 µM, OCI-P5x cells, with rucaparib 20 µM, 100% = cells with rucaparib alone); 98.9% (active) in experiment [18] (at 0.0781 µM, OCI-P5x cells, without rucaparib); 106% (inactive) in experiment [18] (at 0.313 µM, OCI-C5x cells, with rucaparib 10 µM, 100% = cells with rucaparib alone); 108% (inactive) in experiment [18] (at 0.313 µM, OCI-C5x cells, without rucaparib); 98% (active) in experiment [18] (at 0.313 µM, OCI-P5x cells, with rucaparib 20 µM, 100% = cells with rucaparib alone). In addition, the viability in experiment [18] (at 0.313 µM, OCI-P5x cells, without rucaparib) was 97.6% (active); in experiment [18] (at 1.25 µM, OCI-C5x cells, with rucaparib 10 µM, 100% = cells with rucaparib alone), 94% (active); in experiment [18] (at 1.25 µM, OCI-C5x cells, without rucaparib), 109% (inactive); in [18] (at 1.25 µM, OCI-P5x cells, with rucaparib 20 µM, 100% = cells with rucaparib alone), 99.6% (active); in [18] (at 1.25 µM, OCI-P5x cells, without rucaparib), 102% (inactive); in experiment [18] (at 5 µM, OCI-C5x cells, with rucaparib 10 µM, 100% = cells with rucaparib alone), 98.7% (active). Moreover, the viability is 107% (inactive) in experiment [18] (at 5 µM, OCI-C5x cells, without rucaparib); 96.2% (active) in [18] (at 5 µM, OCI-P5x cells, with rucaparib 20 µM, 100% = cells with rucaparib alone); 93.7% (active) in [18] (at 5 µM, OCI-P5x cells, without rucaparib). Moreover, in experiment [3], the inhibition was -3% (inactive). Besides, the fluorescence ratio (interference) in [4] is 1 (inactive). In addition, the remaining activity in experiment [5] was 118% (inactive). Moreover, the compound was called inactive in experiment [13], in [15], in [7] and in experiment [12]. In addition, the AC50 in experiment [14] was 2.64 µM (active). For the same compound, the fold fluorescence in [9] was 9.29 [at 162.7 µM] (inactive). For the same compound, the SSMD in experiment [16] worked out at 1.15. The cell count in experiment [16] was 6500. In addition, the plate-normalised HSF1 focus index in [16] was 1.06 (inactive). The z-score in [17] (MELAS cybrid survival, CellTiter-Glo 48 h, stronger effect = higher value) is -0.417 (inactive); in experiment [17] (Rieske KO mouse fibroblast survival, CellTiter-Glo 72 h), 0.668; in experiment [10] it was 5.55 (active) and 5.94 (active).

With `N#CC(=C(/N)Sc1ccccc1N)/C(C#N)=C(\N)Sc1ccccc1N`, the remaining activity in [5] was 92.9% (inactive). Besides, the AC50 in experiment [14] was 8.33 µM (active). Also, the fold fluorescence in experiment [9] was 5.14 [at 131.4 µM] (inactive). For the same compound, in experiment [10], the z-score was -0.875 (inactive).
